Data on eight compounds can be found in PubChem BioAssay (NCI).

The panel holds about 83,000 compounds, 20% with a hit somewhere; the sample as a whole holds those more often.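 In brief: 96-well plates, 48 h treatment, single concentration, percent growth endpoint.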 A number with no mark means an inactive call. Activity calls are given as the source filed them. How the source made its calls: active means growth percent below 10; inactive means the rest.

What all share (experiment): NCI-60 one-dose screen, 48 h (100 = growth as untreated, 0 = no growth, -100 = all killed)
For experiment [1], the system named is DU-145 prostate. The note with it: 10 µM unless noted.
Experiment [2] deals with K-562 leukemia. The note with it: 10 µM unless noted.
The test system of experiment [3] is MALME-3M melanoma. The note with it: 10 µM unless noted.
The subject of experiment [4] is MDA-MB-231 breast. To be noted: 10 µM unless noted.
Experiment [5] deals with RXF 393 renal. To be noted: 10 µM unless noted.
Experiment [6] concerns SF-268 CNS. To be noted: 10 µM unless noted.
Experiment [7] relates to SF-295 CNS. The note with it: 10 µM unless noted.
In experiment [8] the test system is SF-539 CNS. The note with it: 10 µM unless noted.
The test system of experiment [9] is UACC-257 melanoma. To be noted: 10 µM unless noted.
In experiment [10] the test system is M14 melanoma. To be noted: 10 µM unless noted.
Experiment [11] has as its system HCT-15 colon. The note with it: 10 µM unless noted.
Experiment [12] has as its system HT29 colon. To be noted: 10 µM unless noted.
Experiment [13] has as its system SNB-75 CNS. To be noted: 10 µM unless noted.
Experiment [14] relates to U251 CNS. The note with it: 10 µM unless noted.
Experiment [15] deals with PC-3 prostate. To be noted: 10 µM unless noted.
For experiment [16], the system named is SK-MEL-5 melanoma. The note with it: 10 µM unless noted.
Experiment [17] concerns UACC-62 melanoma. The note with it: 10 µM unless noted.
For experiment [18], the system named is SK-MEL-28 melanoma. The note with it: 10 µM unless noted.
In experiment [19] the test system is SNB-19 CNS. The note with it: 10 µM unless noted.
Experiment [20] deals with LOX IMVI melanoma. The note with it: 10 µM.

As for `COc1ccc(NC(=O)Cn2c(O)c(N=Nc3ccc(S(N)(=O)=O)cc3)c3ccccc32)cc1`, the growth in experiment [1] is 82.4%; in experiment [2], 40.8%; in experiment [3] it was 29.8%; in experiment [4], -22.1% (active); in experiment [5] it was 82.7%; in experiment [6], 69.1%. The growth was 22.1% in experiment [7]; 23.4% in experiment [8]; 67% in experiment [9]; 27.4% in experiment [10]; 79% in experiment [11]; -2.87% (active) in experiment [12]. In addition, the growth is 59.7% in experiment [13]; -32.5% (active) in experiment [14]; 14.4% in [15]; 62.3% in [16]; 20.7% in experiment [17]; 26.7% in experiment [18].

On to `Cc1ccc2c(c1)nc(-c1ccccc1)n2CC(=O)N=Nc1c(O)[nH]c2ccc(Br)cc12`, for which the growth in [1] is -10.8% (active); in experiment [2], -7.04% (active); in experiment [3], -85.7% (active); in experiment [4], -76.4% (active); in [5], -79.9% (active); in experiment [6], 0.768% (active). The growth in [7] is -80.6% (active); in experiment [8] it was -91.1% (active); in [9], -51.5% (active); in [10], -54.6% (active); in experiment [11], -79.9% (active); in [12] it was -67.6% (active). For the same compound, the growth in [19] was -30.8% (active); in experiment [14] it was -74.3% (active); in experiment [15], -78% (active); in experiment [16], -57.3% (active); in experiment [17], -87.4% (active); in experiment [20], -93.6% (active). For the same compound, the growth in experiment [18] was -88.3% (active).

As to `O=C(Cn1c(/C=C/c2ccccc2)nc2ccccc2c1=O)Nc1ccccc1`, the growth in [1] is 74.8%; in [2], 93.2%; in [3] it was 69.9%; in experiment [4], 24.8%; in experiment [5] it was 8.81% (active); in experiment [6], 91.4%. Besides, the growth was 70.7% in [7]; 70.2% in experiment [8]; 104% in experiment [9]; 102% in experiment [10]; 76.6% in experiment [11]; 98.5% in experiment [12]. The growth in experiment [19] was 67.8%; in experiment [14], 35.8%; in [15], 76.1%; in experiment [16], 97.3%; in [17], 90.1%; in [20], 43.2%. Moreover, in experiment [18], the growth was 111%.

For `C=C1CC[C@@H]2[C@]3(C)COC(c4cn[nH]c4-c4cccc(Br)c4)O[C@@H]3CC[C@@]2(C)[C@@H]1C/C=C1/C(=O)OCC1O` (stereo not given in full), the growth in experiment [1] is -85.5% (active); in [2], -2.18% (active); in [3], -74.5% (active); in experiment [4] it was -47.3% (active); in [5], -90.8% (active); in experiment [6], -22.7% (active). Besides, the growth in [7] is -78.6% (active); in experiment [8], -97.8% (active); in experiment [9] it was -72% (active); in experiment [10], -75.7% (active); in [11], -67.5% (active); in experiment [12], 1.52% (active). The growth in [19] is -87.9% (active); in [14], -90.9% (active); in experiment [15], -47.9% (active); in experiment [16] it was -99.6% (active); in [17], -83.2% (active); in [20] it was -100% (active). For the same compound, the growth in experiment [18] was -76.7% (active).

Turning to `O=C(/C=C/c1ccc(O)c(O)c1)NC1CCOC1O` (stereo not given), the growth is 108% in [1]; 88.3% in experiment [2]; 103% in experiment [3]; 99.1% in [4]; 125% in [5]; 99.6% in experiment [6]. Besides, the growth was 101% in [7]; 95.7% in experiment [8]; 102% in experiment [9]; 108% in experiment [10]; 94.6% in [11]; 113% in experiment [12]. Besides, the growth was 91.6% in experiment [13]; 95.4% in experiment [14]; 95.4% in [15]; 103% in [16]; 104% in experiment [17]; 107% in [18].

With `N/N=C(\N)c1c(N)nc(=S)[nH]c1-c1ccc(Cl)cc1Cl`, the growth in experiment [1] is 120%; in experiment [2], 105%; in [3], 92.3%; in experiment [4], 94.9%; in experiment [5] it was 115%; in experiment [6], 108%. For the same compound, the growth in experiment [7] is 94.5%; in experiment [8], 94.6%; in experiment [9] it was 108%; in experiment [10], 107%; in experiment [11], 111%; in [12] it was 111%. The growth in experiment [19] was 93.4%; in experiment [14] it was 104%; in experiment [15], 96.8%; in [16], 108%; in experiment [17], 93.8%; in [20] it was 106%. Moreover, in experiment [18], the growth is 116%.

Turning to `COc1ccc(-c2ccnc(SCc3cc4cc(OC)ccc4[nH]c3=O)n2)cc1`, the growth in experiment [1] was 43.7%; in [2] it was 4.74% (active); in experiment [3], 36.7%; in [4], 22.7%; in [5] it was 7.02% (active); in [6] it was 36.6%. The growth was 17.5% in experiment [7]; 20.5% in experiment [8]; 38% in [9]; 19.8% in experiment [10]; 10.5% in [11]; 19.9% in experiment [12]. Further, the growth is 36.3% in experiment [19]; 22.7% in experiment [14]; 23.8% in experiment [15]; -3.59% (active) in [16]; 16.4% in experiment [17]; 18.7% in experiment [20]. For the same compound, in [18], the growth was 36.5%.

Regarding `CN(C)CCOc1ccc(C(=O)C2[C@H](c3ccc(Cl)cc3)[C@@H](c3ccccc3)NC23C(=O)Nc2ccccc23)cc1` (stereo not given in full), the growth in experiment [1] is 66.6%; in experiment [2] it was -51.5% (active); in experiment [3], 79.8%; in [4], 49.5%; in experiment [5] it was 50.4%; in experiment [6], 78.1%. Besides, the growth was 65.7% in experiment [7]; 82.8% in experiment [8]; 95.8% in experiment [9]; 45.2% in experiment [10]; 12% in [11]; -69.3% (active) in [12]. For the same compound, the growth in experiment [19] is 83.8%; in [14], 11.9%; in [15], 41.9%; in experiment [16], 83.7%; in experiment [17] it was 78.8%; in experiment [20], -94.3% (active). The growth in experiment [18] was 94.6%.
